# Rab9 promoter act – activates the Rab9 promoter | Huh7 Rab9 promoter-luciferase reporter, luminescence, 24 h | AID 485297 | 320,000 tested, 2.8% active | Potency, µM (doses to about 9.22 µM), for inactives: top-dose activation, negative = inhibition, most hits filed as activators; note: % of control where 0% means no effect; nearly all actives have a fitted effect of over 60% in size
#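 Luminescence read-out: Huh7 cells stably expressing Rab9-luciferase, treated 24 h with compound at 37 °C, then lysed with luciferase reagent for 10 min at ambient before reading.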
# FLuc counter – firefly luciferase modulation, counter-screen for miR-21 project; purified FLuc, Km substrates, luminescence inhibition; Potency, µM (titrated, usually from 57.5 µM), for the others: at the top dose activity change, negative = inhibition, hits mostly inhibitors; 360,000 tested, 6.9% active; AID 588342;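 note: plate controls were vehicle for no effect and reference inhibitor for full effect; nearly all actives have a fitted effect of over 55% in size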
# Target sequence (P08659 whole entry, looked up): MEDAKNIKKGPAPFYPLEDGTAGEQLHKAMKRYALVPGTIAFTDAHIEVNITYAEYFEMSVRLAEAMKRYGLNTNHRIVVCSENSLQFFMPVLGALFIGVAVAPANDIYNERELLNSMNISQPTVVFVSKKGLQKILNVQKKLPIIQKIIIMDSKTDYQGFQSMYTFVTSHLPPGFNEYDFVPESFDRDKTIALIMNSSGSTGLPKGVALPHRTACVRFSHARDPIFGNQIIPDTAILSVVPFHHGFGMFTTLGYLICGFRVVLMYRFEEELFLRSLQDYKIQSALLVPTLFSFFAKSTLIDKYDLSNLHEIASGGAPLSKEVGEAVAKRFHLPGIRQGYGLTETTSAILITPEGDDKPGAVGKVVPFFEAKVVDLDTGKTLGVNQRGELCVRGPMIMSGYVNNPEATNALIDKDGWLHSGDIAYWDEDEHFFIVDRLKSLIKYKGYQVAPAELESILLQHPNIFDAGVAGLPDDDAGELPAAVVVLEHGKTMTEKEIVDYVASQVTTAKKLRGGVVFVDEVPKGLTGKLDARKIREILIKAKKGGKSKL
#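 Purified P. pyralis luciferase, 10 nM final, with Km-level 10 uM D-luciferin and 10 uM ATP in 50 mM Tris acetate pH 7.5, 10 mM Mg acetate, 0.01% Tween-20, 0.05% BSA; 6-point qHTS titration about 60 µM downward; luminescence read.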
# ELG1 DNA repair – blocks ELG1-dependent DNA repair in HEK293T cells; HEK293T ELG1-luciferase reporter, luminescence, 16 h; DNA damage induced by 5-fluorouridine; Potency, µM (doses to about 46.1 µM), for inactives: top-dose activity change, negative = inhibition, most hits filed as inhibitors; 330,000 tested, 2.3% active; AID 504467; note: % is set by controls: 0 for no effect and ±100 for the full control effect; nearly all actives have a fitted effect of over 55% in size
#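 DMSO vehicle served as the neutral condition. Each well held 2,000 cells given 5-fluorouridine plus compound; after 16 hr at 37 °C/5% CO2, ONE-Glo was added and luciferase measured 30 min later.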
# ELG1 genotox – genotoxicity induction in ELG1-luciferase HEK293T cells; HEK293T ELG1-luciferase reporter, luminescence, 16 h; 330,000 tested, 1.3% active; Potency, µM (titrated, usually from 46 µM), without a hit: top-dose activity change, positive = activation, most hits filed as activators; note: % of control where 0% means no effect; nearly all actives have a fitted effect of over 60% in size
#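 Cells (2,000/well) expressing the ELG1-luciferase fusion are dosed by pin tool and kept 16 hr at 37 °C, 5% CO2. Signal comes from ONE-Glo luciferase reagent after 30 min at room temperature.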
# NPC1 promoter act – activates the NPC1 promoter | AID 485313 | Huh7 NPC1 promoter luciferase reporter, 24 h | 320,000 tested, 2.4% active | Potency, µM (highest dose often 9.22 µM), for the others: at the highest dose activation, hits mostly activators; note: % of control where 0% means no effect; nearly all actives have a fitted effect of over 60% in size
#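 Luciferase expression driven by the NPC1 promoter was measured in stably transfected Huh7 cells after a 24 h compound incubation, using a luciferase reagent and a luminescence read.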
# SMN2 splice enh – increases expression of the SMN2 splice variant. HEK293 SMN2-luciferase splicing reporter, luminescence, 30-36 h. Potency, µM (highest dose often 46.1 µM), for the others: at the highest dose activity change, positive = activation, usual class: activators. 210,000 tested, 2.8% active; note: % of control where 0% means no effect; nearly all actives have a fitted effect of over 55% in size
#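 HEK293 cells carry an SMN2 […]–luciferase reporter in which exon 7 inclusion puts luciferase in frame. Cells were plated 10-12 h before compound addition, then incubated 30-36 h at 37C. ONE-Glo luminescence was read; sodium butyrate at 4.5 mM final served as control.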
# Active calls of the source: *; ? = inconclusive; / = no result shown; [ ] = another dose, or the depositor's remark. Rows were chosen to be rich in hits. Some 9.4% of all compounds tested hit in one or more screens of this group. Calls come from the whole dose curve; as a rule, active = well fitted curve in the direction sought with a large enough effect; inconclusive = small, poorly fitted or top-dose-only effect, or another doubt; inactive = no such curve, though single readings can be large; an effect the other way counts as inactive or inconclusive. Potency is the fitted concentration of half-maximal effect.
SMILES,Rab9 promoter act,FLuc counter,ELG1 DNA repair,ELG1 genotox,NPC1 promoter act,SMN2 splice enh
COc1ccc2cc3c(N)nn(C(=O)c4ccc(OC)c(OC)c4)c3nc2c1,-2%,-1%,/,/,0%,-5%
COc1ccccc1/C=N/Nc1nncc2ccccc12,3.5µM*,9.5µM*,?,?,?,10µM*
Cc1ccc(-c2nn(-c3cccc(F)c3)cc2CN2CCN(c3ccccn3)CC2)o1,-16%,?,-7%,-9%,-1%,/
O=C(CNc1ccccc1)N/N=C/c1ccc2c(c1)OCCO2,0%,9.5µM*,?,1%,2%,?
O=C(Nc1ccc(Cl)cc1)c1ccc(OCC2CCCO2)cc1 (stereo not drawn),?,5.4µM*,?,?,?,18%
CCCSc1ncnc2c1oc1ccccc12,16%,15µM*,?,17%,3%,-2%
CC(/C=N/NC(=O)c1cccs1)=C\c1ccco1,1.4µM*,6µM*,?,9.2µM*,3.2µM*,11µM*
Cc1cccc(C(=O)N/N=C/c2ccccn2)c1,3.5µM*,19µM*,?,?,?,2µM*
O=C(Nc1cccc(O)c1)c1cc(-c2ccco2)on1,1%,0.95µM*,?,?,-2%,11%
O=C(OCCOc1ccccc1)c1cccc(S(=O)(=O)N2CCOCC2)c1,4%,3%,-13%,-1%,-6%,/
CC1CN(C(=O)c2ccc(COc3ccc(C(C)C)cc3)o2)CC(C)O1 (stereo not drawn),?,13µM*,?,?,?,/
COc1ccccc1CN1CCN(C2CCN(C(=O)NC(C)C)CC2)C(=O)C1=O,/,1%,/,/,/,/
CC(C)(C)C(=O)Nc1ccc(C(=O)NCc2cccnc2)cc1,/,?,/,/,/,3%
CCCc1cc(=O)n2c(C(=O)Nc3ccc(OCC)cc3)c(C(=O)Nc3ccc(C)cc3)sc2n1,/,5%,/,/,/,13%
COc1cccc(C(=O)OCC(=O)c2c[nH]c3ccccc23)c1O,17%,19µM*,?,?,13%,25%
O=C(OCc1ccc(Br)cc1F)c1cc2ccccc2oc1=O,0%,-12%,6%,-1%,0%,/
CC(=O)Cc1nsc(NC(=O)c2ccc(-c3cccc(C(F)(F)F)c3)o2)n1,1%,9.5µM*,4%,-3%,0%,?
COc1ccc(C(=O)N2CCC[C@@]3(CCN(c4cccc(-c5ccccc5)c4)C3)C2)cc1,/,/,/,/,/,-34%
Cc1nc(-c2ccc(Cl)cc2)sc1C1(C)CC(c2cccc(Cl)c2)=NO1 (stereo not drawn),3%,24µM*,0%,15%,18%,/
Cc1nc(-c2cc(-c3nc(-c4ccc(C(F)(F)F)cc4)no3)no2)cs1,0%,3%,0%,-2%,-3%,/
C=CCSc1nnc(-c2ccc([N+](=O)[O-])cc2)o1,4µM*,17µM*,?,?,3.5µM*,?
O=C(NNC(=O)c1ccccc1OCc1ccccc1)c1ccccc1O,-20%,19µM*,?,6%,-13%,/
O=C(COC(=O)/C=C/c1ccccc1Cl)Nc1cccnc1Cl,/,/,27%,-1%,/,/
CCCCOC(=O)c1ccc(NC(=O)/C(C#N)=C/c2ccc(-c3ccccc3)o2)cc1,/,-3%,/,/,/,-1%
CCn1c(-c2ccccc2)csc1=Nc1ccc(O)cc1,2.2µM*,8.5µM*,?,?,2.8µM*,?
COC(=O)c1ccc(NC(=O)N2CCN(Cc3cc(=O)n4nc(-c5ccc(C)cc5)sc4n3)CC2)cc1,/,-6%,/,/,/,/
COc1ccc(NC(=O)Cc2coc3cc(C)c(C(C)C)cc23)cc1S(=O)(=O)N1CCOCC1,-14%,?,-21%,1%,-1%,-70%
